Assay results published in paper PMC5540273 (PLoS ONE, 2017).

Key:
Details in all cases: concentration: 1 μM, replicates: in singlicate; n = 1
[1] = system: CSF1R
[2] = system: CSK
[3] = system: CSNK1A1L
[4] = system: CSNK1A1
[5] = system: CSNK1D
[6] = system: CSNK1E
[7] = system: CSNK1G1
[8] = system: CSNK1G2
[9] = system: CSNK1G3
[10] = system: CSNK2A1
[11] = system: CSNK2A2
[12] = system: T1, CTK
T1 construct: gene MATK

[13] = system: DAPK1
[14] = system: DAPK2
[15] = system: DAPK3
[16] = system: T2, DCAMKL1
T2 construct: gene DCLK1

[17] = system: T3, DCAMKL2
T3 construct: gene DCLK2

[18] = system: T4, DCAMKL3
T4 construct: gene DCLK3

[19] = system: DDR1
[20] = system: DDR2
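Note: KINOMEscan kinase panel screen.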

SMILES | %Inh [1] | %Inh [2] | %Inh [3] | %Inh [4] | %Inh [5] | %Inh [6] | %Inh [7] | %Inh [8] | %Inh [9] | %Inh [10] | %Inh [11] | %Inh [12] | %Inh [13] | %Inh [14] | %Inh [15] | %Inh [16] | %Inh [17] | %Inh [18] | %Inh [19] | %Inh [20]
Cc1cccc(-c2cc(-c3c[nH]nc3-c3ccccn3)ccn2)c1 [GW679395] | 53% | 0% | 2% | 0% | 25% | 10% | 8% | 0% | 6% | 0% | 8% | 0% | 6% | 0% | 16% | 14% | 0% | 13% | 36% | 8%
COc1cccc(-n2cnc3c(N)ncnc32)c1 [SKF-97416] | 7% | 8% | 0% | 31% | 12% | 0% | 0% | 0% | 3% | 0% | 11% | 48% | 15% | 0% | 3% | 0% | 4% | 0% | 0% | 21%
Nc1n[nH]c2nnc(-c3ccccc3)c(-c3ccccc3)c12 [GW554060] | 0% | 0% | 13% | 0% | 0% | 7% | 0% | 0% | 0% | 11% | 0% | 0% | 0% | 0% | 19% | 1% | 0% | 0% | 28% | 22%
COC(=O)c1c(-c2ccccc2)c2cc(Br)ccc2c(=O)n1Cc1ccc(NC(=O)CCC(=O)O)cc1 | 9% | 0% | 18% | 16% | 0% | 0% | 0% | 11% | 0% | 11% | 19% | 6% | 0% | 0% | 0% | 16% | 0% | 0% | 2% | 22%
COc1ccc(-c2coc3ccc(-c4nnc(SCc5cccc(C#N)c5)o4)cc23)cc1 | 2% | 20% | 7% | 10% | 0% | 5% | 11% | 0% | 8% | 3% | 28% | 0% | 29% | 0% | 0% | 35% | 0% | 0% | 0% | 3%
O=C(NCCNc1ccnc(Nc2ccc(F)cc2)n1)Nc1ccc2c(c1)OCO2 [GSK1379882] | 18% | 2% | 0% | 0% | 2% | 42% | 3% | 0% | 22% | 3% | 16% | 0% | 19% | 8% | 26% | 0% | 0% | 0% | 0% | 18%
CCC(=O)c1c(-c2ccccc2)c2cc(Cl)ccc2c(=O)n1Cc1cc(C(=O)NC2CC2)n(C)n1 | 9% | 0% | 0% | 11% | 0% | 0% | 0% | 0% | 0% | 0% | 3% | 17% | 14% | 0% | 0% | 12% | 0% | 0% | 26% | 29%
Cl.NS(=O)(=O)c1cccc(Nc2cc(-c3ccc(F)cc3)n[nH]2)c1 [GW824645] | 9% | 0% | 0% | 3% | 0% | 19% | 3% | 0% | 0% | 0% | 20% | 19% | 0% | 0% | 0% | 15% | 44% | 0% | 0% | 45%
